Experimental findings from PubChem BioAssay are described below.

Values without a mark were called inactive. How the calls were made is not given here.

The test deals with Pantothenate synthetase (Mycobacterium tuberculosis (strain ATCC 25618 / H37Rv)) (UniProt P9WIL5). Description: Recombinant Mtb pantothenate synthetase (PanC) inhibitors, coupled enzyme, confirmatory (AID 375).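 Further: 0% = full reaction with vehicle and 100% = no enzyme background.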 The settings on record: coupled enzyme assay; at 10 µM, hits give high values.
Chain of Pantothenate synthetase (Mycobacterium tuberculosis (strain ATCC 25618 / H37Rv)) (P9WIL5 whole entry, looked up): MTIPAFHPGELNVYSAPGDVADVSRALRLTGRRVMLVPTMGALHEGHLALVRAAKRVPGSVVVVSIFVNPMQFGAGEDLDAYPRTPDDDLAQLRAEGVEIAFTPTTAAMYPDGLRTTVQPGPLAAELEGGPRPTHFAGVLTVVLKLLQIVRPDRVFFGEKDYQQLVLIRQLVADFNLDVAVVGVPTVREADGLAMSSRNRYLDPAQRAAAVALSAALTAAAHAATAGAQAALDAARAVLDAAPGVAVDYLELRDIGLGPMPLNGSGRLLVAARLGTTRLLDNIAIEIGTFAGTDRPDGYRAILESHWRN
For `O=C(NC1CCCCCCC1)C1CCN(c2nc3ccccc3o2)CC1`, the inhibition was 3%.

As to `O=C(C1CCCCC1)N1CCC(c2nc3c(nnn3Cc3ccccc3Cl)c(=O)[nH]2)CC1`, the inhibition was 4%.

With `CCC(=O)NC1(C(F)(F)F)C(=O)NC(C)=C1C#N` (stereo not given), the inhibition is 6%.

Take `CCN(CC)CCNC(=O)CCn1c(=S)[nH]c2cc3c(cc2c1=O)OCO3`: the inhibition is 0%.

Take `CN(C)CCCN1C(=O)c2oc3ccc(Cl)cc3c(=O)c2C1c1cccnc1` (stereo not given): the inhibition is 0%.

Turning to `Cc1ccc(N2CCN(C(=O)c3ccccc3Br)CC2)c(C)c1`, the inhibition was 6%.

With `O=S(=O)(Cc1ccccc1)N1CCN(Cc2ccccc2)CC1`, the inhibition was 5%.

For the compound `Cc1sc2ncnc(SCC(=O)N3CCCC3)c2c1C`, the inhibition is 0%.

Consider `CCn1c(-c2cc(Br)ccc2O)n[nH]c1=S`, for which the inhibition was 0%.

Turning to `Cc1ccc(S(=O)(=O)N2CCC(C(=O)NCCN3CCCCCC3)CC2)cc1`, the inhibition is 0%.

`Cc1oc(-c2ccc(Cl)cc2)nc1CS(=O)CC(=O)NCCCN(C)C1CCCCC1` (stereo not given): the inhibition was 0%.

Consider `CCOc1cc(S(=O)(=O)N2CCC(Cc3ccccc3)CC2)c(OCC)cc1-n1cnnn1`, for which the inhibition is 7%.

In the case of `COc1ccc(-n2ncc3c(NCc4ccccn4)ncnc32)cc1`, the inhibition was 11%.

In the case of `CCNc1nc(OC)nc(Oc2ccc(=O)n(-c3ccccc3)n2)n1`, the inhibition is 4%.

On to `CCn1c(Cc2ccccc2)nnc1SCC(=O)Nc1cc(C)on1`, for which the inhibition is 0%.

As to `CCOc1ccc(S(=O)(=O)Nc2ccccc2C(=O)Nc2ccccc2N2CCOCC2)cc1`, the inhibition was 1%.

As to `Cn1ccnc1SCC(=O)Nc1ccc2ccccc2c1`, the inhibition was 2%.

As for `COc1ccccc1NC(=O)CSc1nnc(Cn2nnc(-c3ccccc3)n2)n1-c1ccccc1`, the inhibition is 0%.

For the compound `CC(Oc1ccc(Br)cc1)C(=O)N1CCc2ccccc21` (stereo not given), the inhibition is 0%.

For `Cc1nn(-c2ccccc2)c2sc(C(=O)N3CCOCC3)cc12`, the inhibition was 0%.

Consider `COC(=O)c1[nH]c2ccc(C)cc2c1NC(=O)CN1CCCC(C)(C)C1`, for which the inhibition is 0%.

On to `O=C(Cn1c(NCCO)nc2ccccc21)c1ccccc1`, for which the inhibition is 6%.

For the compound `CCOC(=O)c1ccc(NC(=O)CSc2ncccn2)cc1`, the inhibition was 6%.

In the case of `Cc1nc2oc3c(NCc4ccccn4)ncnc3c2c2c1COC(C)(C)C2`, the inhibition is 0%.

As to `O=C(CN1CCC(NC(=O)c2ccc(F)cc2)CC1)NCc1ccccc1F`, the inhibition was 5%.

For `CN(c1ccccc1C(N)=O)S(=O)(=O)c1ccccc1`, the inhibition was 10%.

For `CC(=O)C1=C(N2CCCCC2)CCC1=O`, the inhibition was 0%.

With `CS(=O)(=O)N(CC(=O)Nc1cccc(F)c1)Cc1ccccc1`, the inhibition was 0%.

In the case of `CC(C)(C)OC(=O)N1CCN(c2ccc(NC(=O)c3cc4ccccc4oc3=O)cc2)CC1`, the inhibition was 6%.

On to `O=C(O)CCN(CCC(=O)O)c1nnc(SCc2ccccc2)s1`, for which the inhibition was 2%.

In the case of `CS(=O)(=O)N1CCCC(C(=O)NCCCN2CCc3ccccc3C2)C1` (stereo not given), the inhibition was 2%.

`O=C(NCc1ccccn1)Nc1ccc2c(c1)OCO2`: the inhibition was 4%.

For the compound `CCCc1cc(C(N)=O)c(NC(=O)c2ccco2)s1`, the inhibition was 0%.

`O=C1CN(c2nc3ccccc3n3cnnc23)CC(=O)N1CCc1ccccc1`: the inhibition is 4%.

Consider `CCN(CC)CCN1C(=O)C(O)=C(C(=O)c2cccs2)C1c1ccccn1` (stereo not given), for which the inhibition is 0%.

For `CC(C)COC(=O)NCC12C=CC(O1)C1C(=O)N(c3ccc(Cl)cc3)C(=O)C12` (stereo not given), the inhibition was 0%.

On to `CCOC(=O)c1ccc(-n2c(C)nc3c(cnn3-c3ccccc3C)c2=O)cc1`, for which the inhibition is 0%.

With `O=C(c1ccc(Cl)cc1)N(Cc1cccs1)C1CCS(=O)(=O)C1` (stereo not given), the inhibition was 0%.

In the case of `COc1ccc(OC)c(-c2nc3c(C)n[nH]c(=O)c3[nH]2)c1`, the inhibition is 0%.

As to `Cn1c(=O)c2c(nc(SCCOc3ccc4ccc(=O)oc4c3)n2C)n(C)c1=O`, the inhibition was 0%.
